# Screens as filed in PubChem BioAssay.
# USP1-UAF1 inh – Inhibitors of USP1/UAF1: Primary Screen | Ubiquitin carboxyl-terminal hydrolase 1 (Homo sapiens), O94782 | 390,000 tested, 0.23% active | recombinant USP1/UAF1, Ub-Rhodamine cleavage fluorescence | AID 743255, 2014 | Potency, µM (series often up to 57.1 µM), for the others: at the top dose activity change, negative = inhibition, hits mostly inhibitors; further: potency means the concentration at half of the fitted maximal effect; nearly all actives have a fitted effect of over 60% in size
#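 In this screen, compounds sit with the deubiquitinase complex (1nM) for 15 min at room temperature before Ub-Rho is added at 150nM final. Fluorescence rise is then followed for 6 reads every 60 seconds.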
# Coupling enz – qHTS Assay for Inhibitors of Fructose-1,6-bisphosphate Aldolase from Giardia Lamblia: Coupling assay counterscreen | activity change, negative = inhibition, % at 58.2 µM, hits read low | coupling enzyme system counterscreen, AmpLite Red fluorescence | 290,000 tested, 0.67% active; in the data active means activity change below about -30%
#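 Counterscreen of the coupled detection system alone, without aldolase: glyceraldehyde-3-phosphate coupling enzymes plus AmpLite Red readout. Compounds at 57.5 uM final, 10 min RT preincubation, 20 min RT reaction, fluorescence 525/598 nm.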
# PLK1 PBD block – qHTS for Inhibitors of PLK1-PDB (polo-like kinase 1 - polo-box domain): Primary Screen | Potency, µM, inactives show max response, negative = inhibition, actives largely listed as inhibitors | Plk1 PBD binding of FITC phosphopeptide, fluorescence polarization | AID 720504, 2013 | 360,000 tested, 2.8% active; further: potency means the concentration at half of the fitted maximal effect; series mostly up to about 57 µM; nearly all actives have a fitted effect of over 65% in size
# VDR inhibitor – Inhibitors of the vitamin D receptor (VDR): qHTS; AID 504847, 2011; VDR-SRC2-3 peptide fluorescence polarization, 2 h; Vitamin D3 receptor (Homo sapiens), P11473; 400,000 tested, 0.93% active; Potency, µM, for inactives: max response, negative = inhibition, usual class: inhibitors; further: potency means the concentration at half of the fitted maximal effect
#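 Fluorescence polarization assay measuring small-molecule disruption of VDR binding to the coregulator peptide SRC2-3. Compounds were pin-transferred (23 nl) into the reagent mix and incubated 2 h at room temperature before reading.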
# USP2a inh – qHTS Assay for Inhibitors of Ubiquitin-specific Protease USP2a Using CHOP2 as the Reporter; Ubiquitin carboxyl-terminal hydrolase 2 (Homo sapiens), O75604; USP2 core, Ub-CHOP2 coupled fluorogenic reporter, 485/531; Potency, µM (highest dose often 38.3 µM), without a hit: top-dose activity change, negative = inhibition, usual class: inhibitors; 330,000 tested, 0.01% active;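 further: potency means the concentration at half of the fitted maximal effect; plate controls were DMSO wells for no effect and full inhibition by NEM control for full effect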
#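 USP2 core (10nM final) preincubated 30min RT with compound in 20mM Tris-HCl pH 8.0, 2mM CaCl2, 2mM beta-mercaptoethanol, 0.05% CHAPS; 25nM Ub-CHOP2 plus 25nM reporter substrate added, fluorescence (Ex485/Em531) read after 60min.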
# GALK inh – qHTS Assay for Inhibitors of Human Galactokinase (GALK) | 270,000 tested, 0.007% active | Potency, µM (top dose mostly 57.5 µM), inactives show top-dose activity change, negative = inhibition, most hits filed as inhibitors | Purified GALK, Kinase-Glo residual ATP luminescence; further: potency means the concentration at half of the fitted maximal effect
#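 Quantitative HTS: GALK 5 nM, ATP 35 uM, galactose 100 uM, 1 h room temperature, then luciferase-based ATP detection.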
# Numbers without * were called inactive; ? = inconclusive; . = no result given; ! = not confirmed by another sample; [ ] = dose if it differs, or a comment. Sampled rows, rich in hits. Any-hit rate of the full collection: about 3.2%. Unless noted, the call rests on the fitted dose curve; in most records, active means well fitted curve in the direction sought with a large enough effect; inconclusive means small, poorly fitted or top-dose-only effect, or another doubt; inactive means no such curve, though single readings can be large; an effect the other way counts as inactive or inconclusive. Unless noted, on the % scale 0 is the no-effect control and ±100 the full control effect.
SMILES,USP1-UAF1 inh,Coupling enz,PLK1 PBD block,VDR inhibitor,USP2a inh,GALK inh
CCN(CC)S(=O)(=O)c1cccc(C(=O)Nc2cc3oc4ccccc4c3cc2OC)c1,-12%,0,4%,14%,0%,0%
O=C(Nc1ccc(Br)cc1F)c1ccncc1,-10%,1,1%,-10%,-2%,-5%
COc1ccc(N(CC(=O)NCc2cccnc2)S(=O)(=O)c2ccc(C)c([N+](=O)[O-])c2)cc1,-25%,0,-8%,-27%,4%,1%
Cc1nnc(SCC2=C(C(=O)O)N3C(=O)C(NC(=O)COc4ccccc4)C3SC2)s1 (stereo unspecified),-5%,.,19µM*,?,-1%,.
COc1ccc(OCC(O)Cn2c(=N)n(CCN3CCCCC3)c3ccccc32)cc1 (stereo unspecified),-28%,-2,2.7µM*,-11%,5%,0%
Nc1nc(SCC(=O)NCCO)nc2sc3c(c12)CCCC3,-19%,-2,24µM*,-1%,4%,-1%
COc1ccc2c(CCNC(N)=S)c[nH]c2c1,-8%,-5,19µM*,?,7%,-2%
O=C(CCCC(=O)NCc1ccc(F)cc1)NCc1ccc(F)cc1,?,1,24µM*,14%,0%,-2%
Cc1[nH]c(-c2ccc(F)cc2)cc1C(=O)N1CCN(c2cccc(Cl)c2)CC1,-20%,0,-12%,-6%,1%,.
Cc1ccc(S(=O)(=O)N2C(c3ccc(Cl)c(Cl)c3)CC=C(C(=O)O)C2c2ccc(Cl)cc2)cc1 (stereo unspecified),.,.,27µM*,.,.,.
CCOc1c2ccc(C(=O)NCc3ccc(C)cc3)cc2nn1CCOC,-18%,3,0%,-1%,2%,0%
COC(=O)Cn1c(SCc2ccccc2)nc2ccccc21,-1%,0,27µM*,-9%,0%,-1%
NC(=O)NOCc1ccc(F)cc1Cl,-21%,-3,-1%,-11%,-1%,-2%
CCCCN(C)C(=O)Cc1c(OC)ccc2cc(Br)ccc12,-17%,2,24µM*,22µM*,1%,0%
Cc1nc(C(F)(F)F)ccc1C(=O)NN1CCOCC1,-5%,0,7%,-11%,6%,0%
COCCNC(=O)C1(C)CCCN(Cc2cc(-c3ccccc3)on2)C1 (stereo unspecified),.,.,2%,.,.,.
CCCCn1c(NC(=O)CC)c(C#N)c2nc3ccccc3nc21,-20%,-1,-6%,-5%,0%,0%
O=c1oc2ccc(F)cc2c2c1C1O[C@](c3ccsc3)(Cc3c1ccc1ccccc31)O2,.,1,.,.,1%[7.66 µM],.
CS(=O)(=O)Nc1cccc(C2=NN(S(=O)(=O)c3ccccc3)C(c3ccco3)C2)c1 (stereo unspecified),-17%,1,30µM*,-14%,2%,7%
COc1ccc(C(=O)/C=C/c2ccccc2OC)c(OC(=O)c2ccc([N+](=O)[O-])cc2)c1,-14%,.,-1%,-18%,.,.
COc1cccc(-c2nnc(SCC(=O)NC3CCS(=O)(=O)C3)n2C)c1 (stereo unspecified),-11%,.,1%,-23%,2%,.
CCOC(=O)c1sc(=S)n(CC)c1NC(=O)c1ccccc1,-14%,3,-4%,0%,2%,5%
COc1cc(NC(C)CCCNC(C)C)c2ncccc2c1OC (stereo unspecified),?,.,-19%,?,.,.
C=CC[n+]1c(/C=C2\C=Cc3cc(C)ccc3N2CC)ccc2ccccc21,-11%,2,-2%,-14%,0%,1%
Cc1ccc(-c2nn(CC(=O)NCC3CCCO3)c(=O)c3ccccc23)cc1 (stereo unspecified),-8%,2,1%,-13%,2%,0%
SMILES,USP1-UAF1 inh,Coupling enz,PLK1 PBD block,VDR inhibitor,USP2a inh,GALK inh
O=C(O)Cn1nc(-c2ccccc2)cc1-c1ccccc1,-23%,4,21µM*,?,2%,3%
COc1ccc(N=Cc2nc(-c3ccccc3)oc2OC(C)=O)cc1,-23%,2,?,28µM*,4%,4%
CCOc1ccc(NC(=O)CC2C(=O)N(CC)C(=S)N2CCNC(C)=O)cc1 (stereo unspecified),-8%,0,-4%,6%,-1%,.
Cc1cccc(CC2S/C(=N/c3cccc(C)n3)NC2=O)c1 (stereo unspecified),-10%,2,-15%,1%,6%,-1%
Cc1cccc(N2C(=O)CC(Sc3ncn[nH]3)C2=O)c1 (stereo unspecified),-15%,1,27µM*,8%,2%,0%
Cc1[nH][nH]c(=O)c1C(c1c(C)[nH][nH]c1=O)c1cn(Cc2cccc3ccccc23)c2ccccc12,14µM*,-51*,7.5µM*,-21%,4%,.
N#CC(c1nc2ccccc2nc1OCCO)S(=O)(=O)c1ccccc1 (stereo unspecified),-8%,8,-20%,-8%,0%,4%
COc1cccc(S(=O)(=O)N(C)C[C@H]2Oc3cc(Br)ccc3S(=O)(=O)N([C@@H](C)CO)C[C@H]2C)c1,18µM*,.,-5%,.,.,.
C#CCSc1nccc(-c2nn(-c3ccc(C)cc3)ccc2=O)n1,-13%,1,27µM*,?,-3%,-3%
CCOc1ccc(CCn2c(-c3ccco3)nc3ccccc3c2=O)cc1OCC,-14%,-2,-4%,-1%,?,0%
CCN(CC)c1ccc(C=Nc2ccc(C)cc2)c(O)c1,-16%,-16,-11%,-1%,-2%,-1%
CCOC(=O)C1C(=O)CC(C)(O)C(C(=O)OCC)C1c1ccco1 (stereo unspecified),16%,2,3.4µM*,-21%,0%,-3%
COc1cccc(C(=O)CC(C(=O)O)c2ccc(Cl)cc2)c1 (stereo unspecified),-9%,7,-8%,12%,-2%,-3%
Nc1ncc(Br)cc1S(=O)(=O)NCCC(=O)NC1CCCCC1,-26%,.,27µM*,-25%,3%,1%
COc1cc(/C=C2/C(=N)N3N=C(C)SC3=NC2=O)ccc1OS(=O)(=O)c1ccc(C)cc1,-9%,8,21µM*,-10%,-3%,-16%
CN1CCc2cccc3c2[C@@H]1Cc1ccc(O)c(O)c1-3,-10%,-7,?,32µM*!,3%,6%
COc1ccc(Cc2nnc(SCC(=O)c3ccc4c(c3)OCO4)o2)cc1,-7%,.,1%,10%,0%,.
CCOc1c(S(=O)(=O)N2CCCC2)ccc(Cl)c1Cl,?,0,-1%,-4%,0%,1%
